Results as given in PubChem BioAssay (Tox21).
Inconclusive results are not listed. The source made the active and inactive calls. Unless noted, calls come from the whole dose curve.

How the values were obtained:
[1] = qHTS assay to identify small molecule antagonists of the estrogen receptor beta (ER-beta) signaling pathway - cell viability counter screen (AID 1259382; active = well fitted curve in the direction sought with a large enough effect in the repeat runs; an effect the other way counts as inactive or inconclusive;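 note: HEK293T cells carrying ER-beta-UAS-bla reporter stimulated with estradiol; series mostly up to about 92 µM; nearly all actives have a fitted effect of over 55% in size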)
In short: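 Cytotoxicity counter screen multiplexed with the beta-lactamase antagonist assay: GripTite HEK293T ER-beta-bla cells were treated 16 hr with test chemicals in the presence of 1nM 17-beta-estradiol, and viability was measured by CellTiter-Glo.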

[2] = target: Estrogen receptor (Homo sapiens) (UniProt P03372); experiment: qHTS assay to identify small molecule agonists of the estrogen receptor alpha (ER-alpha) signaling pathway in the presence of an antagonist (AID 1259383); note: top concentration of the series differs between compounds; nearly all actives have a fitted effect of over 15% in size
Estrogen receptor (Homo sapiens), sequence (P03372 whole entry, looked up): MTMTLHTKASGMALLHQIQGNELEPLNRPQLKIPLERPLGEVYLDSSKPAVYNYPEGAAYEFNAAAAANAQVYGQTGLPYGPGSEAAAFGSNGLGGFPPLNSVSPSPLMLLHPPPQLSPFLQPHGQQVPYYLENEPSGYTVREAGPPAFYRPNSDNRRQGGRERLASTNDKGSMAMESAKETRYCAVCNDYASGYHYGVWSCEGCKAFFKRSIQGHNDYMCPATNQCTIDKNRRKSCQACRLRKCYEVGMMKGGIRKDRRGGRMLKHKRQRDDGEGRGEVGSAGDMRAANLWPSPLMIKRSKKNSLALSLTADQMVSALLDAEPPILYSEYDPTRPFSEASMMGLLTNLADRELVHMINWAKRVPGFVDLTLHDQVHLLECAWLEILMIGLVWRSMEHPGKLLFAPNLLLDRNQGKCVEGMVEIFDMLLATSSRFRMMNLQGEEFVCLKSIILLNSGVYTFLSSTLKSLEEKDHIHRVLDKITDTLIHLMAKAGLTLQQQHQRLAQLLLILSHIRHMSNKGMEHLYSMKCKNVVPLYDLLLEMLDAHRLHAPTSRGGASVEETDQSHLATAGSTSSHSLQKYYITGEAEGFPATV
In short: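 Agonist-mode confirmation in the presence of the ER antagonist ICI-182,780 at 10.0nM final. Breast-derived VM7Luc4E2 reporter cells were exposed to compounds for 22hr, and ERE-driven luciferase was quantified by luminescence.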

[3] = qHTS assay to identify small molecule agonists or antagonists of the thyroid stimulating hormone receptor (TSHR) signaling pathway - wild type cell line counter screen (AID 1259384)
In short: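 Wild-type HEK293 cells were plated 18 h at 37 C/5% CO2, pin-dosed with compound plus Ro20-1724 medium, held 30 min at room temperature, then given cAMP-d2 and anti-cAMP-cryptate; fluorescence was read after 1 h. Fifteen concentrations, triplicate.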

[4] = target: Thyrotropin receptor (Homo sapiens) (UniProt P16473); experiment: qHTS assay to identify small molecule antagonists of the thyroid stimulating hormone receptor (TSHR) signaling pathway (AID 1259385); note: nearly all actives have a fitted effect of over 20% in size
Thyrotropin receptor (Homo sapiens), sequence (P16473 whole entry, looked up): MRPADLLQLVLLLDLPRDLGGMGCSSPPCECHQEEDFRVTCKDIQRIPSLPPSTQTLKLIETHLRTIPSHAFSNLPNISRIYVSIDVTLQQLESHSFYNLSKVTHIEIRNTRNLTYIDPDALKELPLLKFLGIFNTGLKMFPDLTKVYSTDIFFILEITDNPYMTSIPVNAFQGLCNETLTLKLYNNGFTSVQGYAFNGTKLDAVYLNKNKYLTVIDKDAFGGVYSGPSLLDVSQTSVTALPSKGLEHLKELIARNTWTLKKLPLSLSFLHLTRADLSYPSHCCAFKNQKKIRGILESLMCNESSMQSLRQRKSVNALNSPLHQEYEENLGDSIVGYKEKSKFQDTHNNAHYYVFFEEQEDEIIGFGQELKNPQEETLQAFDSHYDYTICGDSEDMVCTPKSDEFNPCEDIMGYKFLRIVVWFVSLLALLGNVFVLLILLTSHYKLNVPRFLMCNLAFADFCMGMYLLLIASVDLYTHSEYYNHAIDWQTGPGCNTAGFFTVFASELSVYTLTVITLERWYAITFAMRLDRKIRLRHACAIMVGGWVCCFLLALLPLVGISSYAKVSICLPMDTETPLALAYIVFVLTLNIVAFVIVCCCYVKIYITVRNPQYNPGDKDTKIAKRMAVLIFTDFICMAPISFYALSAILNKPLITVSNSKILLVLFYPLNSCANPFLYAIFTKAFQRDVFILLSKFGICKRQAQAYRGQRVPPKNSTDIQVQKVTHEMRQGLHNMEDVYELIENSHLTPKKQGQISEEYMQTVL
In short: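 TSHR-HEK293 cells were plated and held 18 h at 37C/5% CO2, then given compound plus Ro20-1724 and stimulated with TSH at 1.5 ng/mL final. After 30 min at room temperature, cAMP was detected with cAMP-d2/anti-cAMP-cryptate (1 h) by fluorescence.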

[5] = qHTS assay to identify small molecule agonists of the estrogen receptor alpha (ER-alpha) signaling pathway in the presence of an antagonist - cell viability counter screen (AID 1259386; active = well fitted curve in the direction sought with a large enough effect in the repeat runs; an effect the other way counts as inactive or inconclusive;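 note: series mostly up to about 92 µM; cells exposed to compounds for 22 h at 37 °C before the viability read; nearly all actives have a fitted effect of over 30% in size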)
In short: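 Cytotoxicity was measured in parallel with the ERE-luciferase agonist screen, in the same wells. The cells were VM7Luc4E2, which endogenously express ER-alpha, and treatment was with compounds plus 10.0nM ICI-182,780 for 22hr.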

[6] = target: Progesterone receptor (Homo sapiens) (UniProt P06401); experiment: qHTS assay to identify small molecule antagonists of the progesterone receptor (PR) signaling pathway (AID 1346795; active = well fitted inhibition curve with a large enough effect in the signal ratio in the repeat runs, not every such curve was filed as active; the % refers to the signal ratio)
Progesterone receptor (Homo sapiens), sequence (P06401 whole entry, looked up): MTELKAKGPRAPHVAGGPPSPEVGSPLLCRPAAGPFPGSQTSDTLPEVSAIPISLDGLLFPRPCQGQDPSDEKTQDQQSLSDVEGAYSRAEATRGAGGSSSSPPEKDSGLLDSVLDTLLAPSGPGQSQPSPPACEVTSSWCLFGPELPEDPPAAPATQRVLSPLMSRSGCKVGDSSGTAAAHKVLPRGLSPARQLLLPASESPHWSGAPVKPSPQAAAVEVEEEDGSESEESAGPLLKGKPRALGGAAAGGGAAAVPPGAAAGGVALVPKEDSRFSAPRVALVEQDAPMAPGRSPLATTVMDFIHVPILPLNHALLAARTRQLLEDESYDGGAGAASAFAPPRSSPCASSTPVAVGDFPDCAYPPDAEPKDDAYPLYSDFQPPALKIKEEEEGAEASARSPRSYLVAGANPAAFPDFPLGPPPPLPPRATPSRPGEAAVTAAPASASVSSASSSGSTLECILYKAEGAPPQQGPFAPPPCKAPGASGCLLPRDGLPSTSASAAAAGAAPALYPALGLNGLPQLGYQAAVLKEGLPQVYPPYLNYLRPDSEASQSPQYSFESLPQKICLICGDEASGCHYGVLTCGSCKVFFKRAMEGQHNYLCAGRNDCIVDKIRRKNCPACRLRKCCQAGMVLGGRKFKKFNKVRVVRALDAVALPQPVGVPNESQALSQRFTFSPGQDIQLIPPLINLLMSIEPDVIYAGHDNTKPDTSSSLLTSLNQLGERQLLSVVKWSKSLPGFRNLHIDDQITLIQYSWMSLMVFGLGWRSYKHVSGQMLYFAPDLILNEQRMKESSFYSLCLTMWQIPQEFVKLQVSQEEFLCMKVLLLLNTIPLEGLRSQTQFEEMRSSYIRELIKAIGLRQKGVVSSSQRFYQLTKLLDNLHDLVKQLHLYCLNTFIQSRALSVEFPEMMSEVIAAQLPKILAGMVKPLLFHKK
In short: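 Beta-lactamase reporter, HEK293T PR-UAS-bla line; 2% charcoal-stripped FBS; 6 hr pre-incubation, 37C/5% CO2. Compound + R5020 1 nM final, 16 hr. LiveBLAzer B/G FRET substrate, 2 hr RT; fluorescence intensity read.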

[7] = qHTS assay to identify small molecule antagonists of the progesterone receptor (PR) signaling pathway - cell viability counter screen (AID 1346798; active = well fitted curve in the direction sought with a large enough effect in the repeat runs; an effect the other way counts as inactive or inconclusive; note: series mostly up to about 92 µM; nearly all actives have a fitted effect of over 50% in size)
In short: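 Luminescence readout (CellTiter-Glo, 30 min, RT) of viability in PR-UAS-bla HEK293T cells exposed to compound and R5020 agonist for 16 hr at 37C, 5% CO2; run in the same wells as the beta-lactamase reporter read.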

[8] = target: Progesterone receptor (Homo sapiens) (UniProt P06401); experiment: qHTS assay to identify small molecule agonists of the progesterone receptor (PR) signaling pathway (AID 1346784); note: nearly all actives have a fitted effect of over 30% in size
In short: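 HEK 293T PR-UAS-bla reporter cells, 2% charcoal-stripped FBS; 6 hr settle at 37C/5% CO2, compound (DMSO) 16 hr, LiveBLAzer B/G FRET substrate 2 hr RT, fluorescence intensity read.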

[9] = qHTS assay to identify small molecule agonists of the progesterone receptor (PR) signaling pathway - cell viability counter screen (AID 1346799); note: nearly all actives have a fitted effect of over 45% in size
In short: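 HEK293T PR-UAS-bla, 3,000 cells/well, 2% charcoal-stripped FBS; 6 h settle, compound 16 h at 37C/5% CO2; LiveBLAzer 2 h RT, then CellTiter-Glo 30 min RT, luminescence read.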
% is set by controls: 0 for no effect and ±100 for the full control effect.

C[C@@H](O)C(=O)O
inactive: outcome [1] | Potency [2] | outcome [3] | outcome [4] | outcome [5] | Potency [6] | outcome [7]

CC/C(C)=N\O[Si](C)(O/N=C(\C)CC)O/N=C(\C)CC
inactive: outcome [1] | Potency [2] | outcome [3] | outcome [4] | outcome [5] | Potency [8] | outcome [7] | outcome [9]

O=C=NCC1CCCC(CN=C=O)C1 (stereo not given)
inactive: outcome [1] | Potency [2] | outcome [3] | outcome [4] | outcome [5] | outcome [7] | outcome [9]

c1ccc(-c2nn[nH]n2)cc1
inactive: outcome [1] | Potency [2] | outcome [3] | outcome [4] | Potency [8] | Potency [6] | outcome [7] | outcome [9]

CN(C)CCCCl
inactive: outcome [1] | Potency [2] | outcome [3] | outcome [5] | Potency [8] | Potency [6] | outcome [7] | outcome [9]

COC(=O)c1cccc(Cl)c1
inactive: outcome [1] | Potency [2] | outcome [3] | outcome [5] | Potency [8] | Potency [6] | outcome [7] | outcome [9]

O=C(CCCCC(=O)Nc1c(I)cc(I)c(C(=O)O)c1I)Nc1c(I)cc(I)c(C(=O)O)c1I
inactive: outcome [1] | Potency [2] | outcome [3] | outcome [4] | Potency [8] | Potency [6] | outcome [9]

CCCCCC/C=C/C(=O)OC
inactive: outcome [1] | outcome [3] | outcome [4] | outcome [5] | Potency [8] | Potency [6] | outcome [7] | outcome [9]

N#CCC(=O)NN
inactive: outcome [1] | Potency [2] | outcome [3] | outcome [4] | Potency [8] | Potency [6] | outcome [7] | outcome [9]

CN1CCOC(c2ccccc2)c2ccccc2C1 (stereo not given)
inactive: outcome [1] | outcome [3] | outcome [4] | outcome [5] | Potency [8] | Potency [6] | outcome [7] | outcome [9]

OC[C@@H](O)C(O)[C@@H](O)CO (stereo not given in full)
inactive: outcome [1] | outcome [3] | outcome [4] | outcome [5] | Potency [8] | Potency [6] | outcome [7] | outcome [9]

CCCCSCCCC
inactive: outcome [1] | outcome [3] | outcome [4] | outcome [5] | Potency [8] | Potency [6] | outcome [7] | outcome [9]

OCC(O)CN1CCN(c2ccccc2)CC1 (stereo not given)
inactive: outcome [1] | outcome [3] | outcome [4] | outcome [5] | Potency [8] | Potency [6] | outcome [7] | outcome [9]

CCCCOCC(C)O (stereo not given)
inactive: outcome [1] | Potency [2] | outcome [3] | outcome [4] | Potency [8] | Potency [6] | outcome [7] | outcome [9]

O=C1CCC(=O)N1Cl
inactive: outcome [1] | Potency [2] | outcome [3] | outcome [4] | Potency [6] | outcome [7]

CCn1cc(C(=O)O)c(=O)c2cnc(N3CCCC3)nc21
inactive: activity change, negative = cytotoxicity [1] 13.9% [at 8.39 µM] | cAMP activity change [3] -5.06% [at 8.39 µM] | activity change, negative = inhibition [4] -0.0847% [at 8.39 µM] | activity change, negative = cytotoxicity [5] -1.71% [at 8.39 µM] | activation [8] 0.947% [at 8.39 µM] | activity change, negative = inhibition [6] 1.66% [at 8.39 µM] | activity change, negative = cytotoxicity [7] 1.24% [at 8.39 µM] | activity change, negative = cytotoxicity [9] 1.71% [at 8.39 µM]

N#Cc1cscn1
inactive: outcome [1] | outcome [3] | outcome [4] | outcome [5] | Potency [8] | Potency [6] | outcome [7] | outcome [9]

CC(C)OC(=O)CCC(=O)OC(C)C
inactive: outcome [1] | outcome [3] | outcome [4] | outcome [5] | Potency [8] | Potency [6] | outcome [7] | outcome [9]

CC(=O)OCC(=O)Nc1cc(C#N)cc(NC(=O)COC(C)=O)c1Cl
inactive: outcome [1] | Potency [2] | outcome [3] | outcome [4] | Potency [8] | outcome [7] | outcome [9]

Cn1c(=O)c2[nH]c(Br)nc2n(C)c1=O
inactive: outcome [1] | outcome [3] | outcome [4] | outcome [5] | Potency [8] | Potency [6] | outcome [7] | outcome [9]

CN(C)CCCO[C@@H]1[C@H]2OC(C)(C)O[C@H]2O[C@@H]1C(O)CO (stereo not given in full)
inactive: outcome [1] | Potency [2] | outcome [5] | Potency [8] | Potency [6] | outcome [7] | outcome [9]

O=C(O)CCCCCC(=O)O
inactive: outcome [1] | Potency [2] | outcome [5] | Potency [8] | Potency [6] | outcome [7] | outcome [9]

CCCCCCCCCOC(=O)CCCCC(=O)OCCCCCCC
inactive: outcome [1] | outcome [3] | outcome [4] | outcome [5] | Potency [8] | Potency [6] | outcome [7] | outcome [9]

c1ccc2cnccc2c1
inactive: outcome [1] | Potency [2] | outcome [5] | Potency [8] | outcome [7] | outcome [9]

CC1=NN(c2ccc(S(=O)(=O)O)cc2)C(=O)C1
inactive: outcome [1] | outcome [3] | outcome [4] | outcome [5] | Potency [8] | Potency [6] | outcome [7] | outcome [9]
